Assay outcomes from PubChem.
LYP inh 2 – PTPN22 phosphatase inhibitors, primary screen, biochemical, DiFMUP fluorescence, 2 µM; 96,000 compounds, 0.21% hits; recombinant LYP catalytic domain; AID 640, 2007; Tyrosine-protein phosphatase non-receptor type 22 (Homo sapiens), Q9Y2R2; inhibition, % at 2 µM;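 active means inhibition at 2 µM at or above a set limit, the screen mean plus 3 SD, cut at about 24% in these data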;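 further: 0% = DMSO with enzyme and 100% = enzyme fully blocked by orthovanadate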
LYP act – LYP phosphatase activators, primary screen, biochemical, DiFMUP fluorescence, 2 µM; Tyrosine-protein phosphatase non-receptor type 22 (Homo sapiens), Q9Y2R2; recombinant LYP; 0 = plate median, 100 = signal doubled; activation, % at 2 µM; 96,000 compounds, 0.11% hits;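 active means activation at 2 µM above a set limit, the mean plus 5 SD, cut at about 37% in these data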
FAK inh – FAK kinase inhibitors, primary screen, biochemical; Focal adhesion kinase 1 (Homo sapiens), Q05397; biochemical FAK kinase activity assay; inhibition, %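 (tested at 7 µM)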; 97,000 compounds, 0.84% hits; AID 727, 2007; in the data active means inhibition above about 19%;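 further: 0% = DMSO and 100% = reference compound high control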
Target sequence (Q05397 whole entry, looked up): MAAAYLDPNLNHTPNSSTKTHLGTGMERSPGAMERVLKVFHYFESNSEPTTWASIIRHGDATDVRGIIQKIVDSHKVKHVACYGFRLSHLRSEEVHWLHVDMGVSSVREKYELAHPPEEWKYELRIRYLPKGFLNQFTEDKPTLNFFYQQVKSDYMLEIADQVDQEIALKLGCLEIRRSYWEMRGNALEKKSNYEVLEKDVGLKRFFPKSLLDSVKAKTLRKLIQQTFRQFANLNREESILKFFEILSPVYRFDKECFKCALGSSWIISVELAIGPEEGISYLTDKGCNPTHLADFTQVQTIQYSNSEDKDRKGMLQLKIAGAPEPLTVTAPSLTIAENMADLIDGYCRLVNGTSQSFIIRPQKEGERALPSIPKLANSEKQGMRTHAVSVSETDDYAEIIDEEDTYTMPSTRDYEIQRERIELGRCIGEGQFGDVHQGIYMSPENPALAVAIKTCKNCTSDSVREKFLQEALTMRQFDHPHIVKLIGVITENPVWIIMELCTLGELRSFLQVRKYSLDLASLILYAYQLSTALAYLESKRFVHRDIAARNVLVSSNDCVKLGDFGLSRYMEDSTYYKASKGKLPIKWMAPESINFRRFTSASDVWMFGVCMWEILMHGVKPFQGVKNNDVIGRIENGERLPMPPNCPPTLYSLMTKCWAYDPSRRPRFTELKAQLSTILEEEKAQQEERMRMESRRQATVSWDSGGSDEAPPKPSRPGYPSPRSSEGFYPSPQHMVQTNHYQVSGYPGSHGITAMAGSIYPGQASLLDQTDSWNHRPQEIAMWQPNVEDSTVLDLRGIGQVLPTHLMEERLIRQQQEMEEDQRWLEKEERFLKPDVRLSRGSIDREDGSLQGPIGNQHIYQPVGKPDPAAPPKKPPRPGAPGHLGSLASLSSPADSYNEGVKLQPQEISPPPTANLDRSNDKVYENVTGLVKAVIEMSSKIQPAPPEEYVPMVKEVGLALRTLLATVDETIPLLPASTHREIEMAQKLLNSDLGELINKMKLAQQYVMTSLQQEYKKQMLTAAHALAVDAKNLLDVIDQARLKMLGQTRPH
PLAP activator – PLAP enzyme activators, biochemical, luminescence, HTS. Alkaline phosphatase, placental type (Homo sapiens), P05187. purified PLAP enzyme, luminescent substrate read-out; hits give high values. activation fold at 20 µM. 96,000 compounds, 1.2% hits; in the data active means activation fold above about 2
MRP reversal – reversal of MRP1-mediated doxorubicin resistance, primary screen, H69AR cells, doxorubicin co-treatment; H69AR cells + 2 uM doxorubicin, CellTiter-Glo, 72 h; differential viability (reversal), % at 10 µM; 85,000 compounds, 0.04% hits;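 active means viability drop by adding the cancer drug above about 55%, with treated viability meeting a 40% cutoff, limit read from the data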;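 further: viability without doxorubicin minus viability with 2 µM doxorubicin for each compound; larger differential means the compound sensitizes cells more to doxorubicin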
MRP1 act – H69AR viability gain despite doxorubicin, primary screen, MRP-1 activator project, H69AR cells, CellTiter-Glo. viability rescue. viability increase, % at 10 µM. 140,000 compounds, 0.61% hits. AID 799, 2007;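 active means viability gain under doxorubicin at or above a set limit, the compound median plus 3 SD, cut at about 4.7% in these data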;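 further: MRP-1 overexpressing cells given doxorubicin 25 µM after compound pretreatment; 18-22 h compound pretreatment then 72 h with doxorubicin before readout; 0% = doxorubicin-only wells and 100% = vehicle-treated cells without doxorubicin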
Numbers without * were called inactive. The list is not random: actives were taken first. Their share in the collection is about 2.2%.

Screening CCOc1ccccc1OCCCCCc1c(C)n[nH]c1C returned LYP inh 2 0, LYP act -3, FAK inh -1, PLAP activator 1.5, MRP reversal 5 and MRP1 act -2.
For O=C(CN(C(=O)CNC(=O)c1ccco1)c1ccc2c(c1)OCO2)NC1CCCCC1 the results were LYP inh 2 29*, LYP act -30, FAK inh -1, PLAP activator 1.5, MRP reversal 15 and MRP1 act -3.
`COC(=O)c1ccccc1NC(=O)c1cccs1` gave LYP inh 2 2, LYP act -6, FAK inh 0, PLAP activator 1.6, MRP reversal 56* and MRP1 act -1.
For CCOC(=O)c1c(CSC(=N)N)n(-c2ccc(C)cc2)c2cc(Br)c(OC(C)=O)cc12 the results were LYP inh 2 3, LYP act 0, FAK inh 9, PLAP activator 1 and MRP1 act 9.5*.
`COc1ccccc1NC(=O)CCN1CCN(Cc2ccccc2)CC1` gave LYP inh 2 4, LYP act -2, FAK inh -2, PLAP activator 2*, MRP reversal -14 and MRP1 act -1.
Cc1ccc(N2C(=O)c3n[nH]c(C)c3C2c2ccco2)cc1 (stereo not given) was read as LYP inh 2 4, LYP act -5, FAK inh 1, PLAP activator 1.5, MRP reversal 13 and MRP1 act -1.
For O=C(NCc1ccccn1)c1cc(-c2ccc(-c3ccccc3)cc2)nc2ccccc12 the results were MRP1 act 5.5*.
Screening O=C1CC(c2nc3ccccc3[nH]2)CN1c1ccccc1F (stereo not given) returned LYP inh 2 -1, LYP act 0, FAK inh -2, PLAP activator 1.1, MRP reversal 24 and MRP1 act 0.
Cc1n[nH]c(C)c1S(=O)(=O)N(CC(=O)NC1CCCC1)c1ccc(C(C)C)cc1 was read as LYP inh 2 2, LYP act -4, FAK inh -5, PLAP activator 2.3*, MRP reversal -14 and MRP1 act -1.
Screening C1CCC(C23CC4CC(CC(C4)C2)C3)NC1 (stereo not given) returned LYP inh 2 -12, LYP act 10, FAK inh 0, MRP reversal 7 and MRP1 act -2.
COC(=O)/C=C/c1ccc(OC(=O)c2ccncc2)cc1 was read as MRP1 act -4.
Screening Cn1c(=O)c2ncn(CC(=O)N/N=C/c3ccco3)c2n(C)c1=O returned MRP1 act 0.
Screening O=C(CN1CCN(S(=O)(=O)c2ccccc2)CC1)NC(=O)NC1CCCCC1 returned LYP inh 2 -6, LYP act 4, FAK inh 1, PLAP activator 1.7 and MRP1 act 0.
COc1cccc(NC(=S)N2CCN(Cc3ccccc3)CC2)c1 was read as MRP1 act 0.
For O=C(CCCSc1nc2ccccc2[nH]1)Nc1nnc(-c2ccccc2)o1 the results were LYP inh 2 -17, LYP act 21, FAK inh 4, PLAP activator 2.1*, MRP reversal -10 and MRP1 act -5.
Screening C=C(C)COc1ccc(-c2[nH]ncc2-c2ccccc2)c(O)c1 returned LYP inh 2 5, LYP act -2, FAK inh 17, PLAP activator 1.7, MRP reversal -18 and MRP1 act -4.
For CCOC(=O)N1CCC(N2CCN(S(=O)(=O)c3ccc(NC(C)=O)cc3)CC2)CC1 the results were LYP inh 2 -18, LYP act 16, FAK inh -2, PLAP activator 1.6, MRP reversal -6 and MRP1 act -2.
For CCOc1ccc2nc(Nc3nc(CSc4nnnn4-c4ccccc4)cc(=O)[nH]3)nc(C)c2c1 the results were LYP inh 2 11, LYP act -9, FAK inh -2, PLAP activator 2.5*, MRP reversal 0 and MRP1 act -3.
For Cc1ccccc1NC(=O)NCCCN1CCN(c2ccccc2)CC1 the results were LYP inh 2 -4, LYP act 3, FAK inh 4, PLAP activator 2.8*, MRP reversal -2 and MRP1 act -3.
Clc1ccc(Cc2nn3c(Cn4nnc5ccccc54)nnc3s2)cc1 was read as LYP inh 2 9, LYP act -9, FAK inh 1, PLAP activator 1.2 and MRP1 act 4.
For O=C(NCc1nnc(SCc2ccc(F)cc2)n1-c1ccc(F)cc1)C12CC3CC(CC(C3)C1)C2 the results were MRP1 act -1.
`Cc1nn(C(C)C(=O)NNC(=S)Nc2ccc(Cl)cc2)c(C)c1[N+](=O)[O-]` (stereo not given) gave LYP inh 2 14, LYP act -12, FAK inh -1, PLAP activator 2.4* and MRP1 act 1.
For O=C(NCCC1=CCCCC1)C1CCN(S(=O)(=O)c2ccc(Br)s2)CC1 the results were MRP1 act -3.
